Laboratory results as given in PubChem BioAssay.
Activity calls are given as the source filed them. Unless noted, no rule for the calls is given here.

How the values were obtained:
[1] = resazurin metabolic signal in HepG2 cells – cell-based, resazurin fluorescence, 24 h, PK04 Diversity Set, profiling panel (AID 1172); details: HepG2 viability, higher = more signal
[2] = budding yeast growth changes without added modifier – OD600, strain BY4716, 24 h, basal condition, primary screen (AID 1173); details: S. cerevisiae BY4716 growth, OD600, 24 h; higher = more signal, called active from +8 up or from −8 down
[3] = viability profiling in MM1S myeloma cells – cell-based, resazurin fluorescence, basal, 24 h, PK04 Diversity Set, profiling panel (AID 1174); details: higher = more signal, called active from +8 up or from −8 down;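 also: MM1S multiple myeloma cell line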
[4] = molecular target: Dihydroorotate dehydrogenase (quinone), mitochondrial (Plasmodium falciparum (isolate 3D7)) (UniProt Q08210); assay: inhibition of P. falciparum DHODH – biochemical, C-terminal His tag, absorbance 600 nm, primary screen (AID 1175); details: PfDHODH enzyme, DCIP absorbance 600 nm; higher = more signal, called active from +8 up or from −8 down;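 also: recombinant parasite enzyme with a five histidine tag at its C terminus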
Dihydroorotate dehydrogenase (quinone), mitochondrial (Plasmodium falciparum (isolate 3D7)), sequence (Q08210 whole entry, looked up): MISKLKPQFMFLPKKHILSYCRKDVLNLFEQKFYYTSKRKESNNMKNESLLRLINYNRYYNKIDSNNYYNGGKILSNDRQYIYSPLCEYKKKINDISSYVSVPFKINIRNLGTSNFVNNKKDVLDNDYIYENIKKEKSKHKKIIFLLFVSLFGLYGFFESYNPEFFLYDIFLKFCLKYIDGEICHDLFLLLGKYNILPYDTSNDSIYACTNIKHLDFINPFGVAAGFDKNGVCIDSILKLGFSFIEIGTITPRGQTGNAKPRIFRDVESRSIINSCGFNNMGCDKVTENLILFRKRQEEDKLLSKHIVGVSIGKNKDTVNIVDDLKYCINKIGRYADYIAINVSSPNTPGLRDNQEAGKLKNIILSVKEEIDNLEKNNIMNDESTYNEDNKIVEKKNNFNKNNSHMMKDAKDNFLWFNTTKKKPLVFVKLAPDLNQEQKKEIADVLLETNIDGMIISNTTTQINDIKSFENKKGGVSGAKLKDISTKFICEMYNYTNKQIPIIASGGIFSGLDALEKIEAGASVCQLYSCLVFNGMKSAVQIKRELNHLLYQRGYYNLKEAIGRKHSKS

[5] = inhibition of PAO1 biofilm formation – strain PAO1, LB-PBS medium, absorbance 600 nm, primary screen (AID 1176); details: P. aeruginosa PAO1 growth/biofilm, A600, 12 h; higher = more signal
[6] = growth modulation of vineyard yeast isolate – strain RM11-1a, OD600, basal, 24 h, primary screen (AID 1177);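 also: cultures grown under basal conditions with no added stressor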; details: S. cerevisiae RM11-1a growth, OD600, 24 h; higher = more signal, called active from +8 up or from −8 down
[7] = growth of efflux-deficient E. coli DRC39 – strain DRC39, OD650, 24 h, E. coli filamentation inducers, primary screen (AID 1178);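 also: growth measured as culture turbidity by optical density at 650 nm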; details: E. coli DRC39 acrAB, higher = more signal, called active from +8 up or from −8 down
[8] = growth of efflux-deficient E. coli DRC39 – strain DRC39, OD650, 48 h, E. coli filamentation inducers, primary screen (AID 1179);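 also: screen aims at cell division blockers that make cells filament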; details: E. coli DRC39 delta-acrAB growth, higher = more signal, called active from +8 up or from −8 down
[9] = viability profiling in RPMI8226 myeloma cells – cell-based, resazurin fluorescence, basal, 24 h, PK04 Diversity Set, profiling panel (AID 1180); details: higher = more signal;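 also: RPMI8826 multiple myeloma cell line at 5000 cells per well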
[10] = molecular target: E3 ubiquitin-protein ligase XIAP (Homo sapiens) (UniProt P98170); assay: small molecules binding XIAP protein – biophysical, small-molecule microarray, fluorescence 635 nm, primary screen (AID 1181); details: higher = more signal;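 also: score merges 667 nm emission and signal to noise over triplicate slides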
E3 ubiquitin-protein ligase XIAP (Homo sapiens), sequence (P98170 whole entry, looked up, the tested form may be a part): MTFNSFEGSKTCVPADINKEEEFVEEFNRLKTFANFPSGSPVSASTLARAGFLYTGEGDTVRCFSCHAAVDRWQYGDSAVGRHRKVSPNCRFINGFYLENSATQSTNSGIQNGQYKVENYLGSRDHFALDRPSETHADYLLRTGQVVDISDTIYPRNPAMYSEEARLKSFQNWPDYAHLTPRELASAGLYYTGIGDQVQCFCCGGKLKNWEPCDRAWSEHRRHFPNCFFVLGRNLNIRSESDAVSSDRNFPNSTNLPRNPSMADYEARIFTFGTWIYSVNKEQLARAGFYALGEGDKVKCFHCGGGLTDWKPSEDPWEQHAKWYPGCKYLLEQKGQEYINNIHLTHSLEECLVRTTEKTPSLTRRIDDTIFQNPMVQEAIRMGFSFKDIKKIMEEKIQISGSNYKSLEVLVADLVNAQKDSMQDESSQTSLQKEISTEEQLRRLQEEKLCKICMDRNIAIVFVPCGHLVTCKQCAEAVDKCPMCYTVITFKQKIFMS

[11] = tested on: XIP peptide (Xip251-270) binding; assay: XIP fragment 251-270 binding compounds – biochemical, small-molecule microarray, fluorescence 635/667 nm, 0.1 µg/mL protein, primary screen (AID 1182); details: fluorescent protein binding, 635 nm, higher = more signal, called active from +8 up or from −8 down
XIP peptide (Xip251-270) = assay: compounds binding XIP fragment 251-270 – biochemical, small-molecule microarray, fluorescence 635/667 nm, 0.5 µg/mL protein, primary screen (AID 1183); details: fluorescence 635 nm, higher = more signal
[12] = blood-stage malaria parasite viability loss – strain 3D7, DAPI fluorescence, 100 nL, primary screen (AID 1184);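 also: parasites grown inside human red blood cells in medium with human serum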; details: P. falciparum 3D7 growth, 3 d, higher = more signal
[13] = molecular target: Homeobox protein Hox-A13 (Mus musculus) (UniProt Q62424); assay: disruptors of Hoxa13 oligonucleotide interaction – biochemical, fluorescence polarization, labeled oligonucleotide, primary screen (AID 1185); details: Hoxa13:DNA binding, 15 min, higher = more signal, called active from +8 up or from −8 down
Homeobox protein Hox-A13 (Mus musculus), sequence (Q62424 whole entry, looked up): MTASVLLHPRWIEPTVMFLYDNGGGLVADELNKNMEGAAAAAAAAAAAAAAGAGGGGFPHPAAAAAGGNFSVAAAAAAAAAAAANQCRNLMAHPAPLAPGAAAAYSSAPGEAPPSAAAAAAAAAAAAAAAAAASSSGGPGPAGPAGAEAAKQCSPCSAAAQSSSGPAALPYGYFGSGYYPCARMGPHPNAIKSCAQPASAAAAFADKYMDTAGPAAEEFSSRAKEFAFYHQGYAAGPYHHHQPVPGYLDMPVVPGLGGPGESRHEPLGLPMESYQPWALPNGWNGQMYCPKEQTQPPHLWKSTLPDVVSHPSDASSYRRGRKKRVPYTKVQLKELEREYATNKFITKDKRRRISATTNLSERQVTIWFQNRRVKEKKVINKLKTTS

[14] = blockers of DNA damage checkpoint Chk1 activation – imaging, HeLa, hydroxyurea, phospho-Chk1 antibody, percent positive cells, primary screen (AID 1186); details: hydroxyurea-induced phospho-Chk1 immunofluorescence imaging, higher = more signal
[15] = blockers of DNA damage checkpoint Chk1 activation – imaging, HeLa, hydroxyurea, phospho-Chk1 nuclear intensity, primary screen (AID 1187); details: hydroxyurea-induced phospho-Chk1 immunofluorescence imaging, higher = more signal

| SMILES | z-score [1] | z-score [2] | z-score [3] | composite z-score [4] | z-score [5] | z-score [6] | z-score [7] | z-score [8] | z-score [9] | composite z-score [10] | composite z-score [11] | composite z-score (XIP peptide (Xip251-270)) | z-score [12] | z-score [13] | z-score [14] | z-score [15] |
| --- | --- | --- | --- | --- | --- | --- | --- | --- | --- | --- | --- | --- | --- | --- | --- | --- |
| COCCOC(=O)N1C(=O)[C@@]2(c3cc(C#CC4=CCCCC4)ccc31)[C@H](c1ccc(OCCO)cc1)N1[C@H](c3ccccc3)[C@H](c3ccccc3)OC(=O)[C@H]1[C@@H]2C(=O)NC[C@H](O)c1ccccc1 | 0.334 | 2.36 (inactive) | -0.363 (inactive) | 0.184 (inactive) | 3.6 (inactive) | 2.83 (inactive) | -0.441 (inactive) | -0.16 (inactive) | -0.48 | -0.12 | 0.575 (inactive) | 0.622 | -2.1 | 1.86 (inactive) | 0.107 (inactive) | 0.576 (inactive) |
| N#Cc1ccc(C(O)C2C=CC3C(=O)N(c4ccccc4)C(=O)C3N2Nc2ccccc2)cc1 (centres undefined) | -0.888 | -2.46 (inactive) | -0.697 (inactive) | -0.561 (inactive) | 1.06 (inactive) | -0.433 (inactive) | 0.366 (inactive) | 0.0165 (inactive) | -0.196 | 0.0537 | 0.294 (inactive) | 0.108 | -0.605 | -1.94 (inactive) | -0.18 (inactive) | -0.383 (inactive) |
| CO[C@]12C=C(Br)[C@@H](C[C@@H]1c1cccc(C)c1)[C@@]1(CO1)C2=O | 1.17 | -5.41 (inactive) | -0.674 (inactive) | 0.227 (inactive) | -0.447 (inactive) | -0.338 (inactive) | 0.632 (inactive) | 0.378 (inactive) | 0.478 | -0.148 | 0.177 (inactive) | 0.179 | 0.267 | -1.7 (inactive) | -0.545 (inactive) | -0.28 (inactive) |
| COc1ccc([Si](C)(C)[C@H]2[C@H](CC(=O)N(CCO)Cc3ccccc3)O[C@@]3(C(=O)N(Cc4cccc(N5CCOC5=O)c4)c4ccccc43)[C@@H]2C)cc1 | -2.5 | 0.181 (inactive) | -3.55 (inactive) | 0.966 (inactive) | 1.28 (inactive) | 2.36 (inactive) | -0.566 (inactive) | -0.639 (inactive) | -3.7 | -0.0562 | 0.114 (inactive) | 0.77 | -2.69 | -2.33 (inactive) | -0.178 (inactive) | -0.157 (inactive) |
| COCCCNC(=O)[C@]1(CCS(=O)(=O)c2ccccc2)N=C(c2ccc(OCCCO)cc2)O[C@@H]1c1ccccc1N=[N+]=[N-] | 0.129 | 0.0817 (inactive) | -0.458 (inactive) | 0.887 (inactive) | 0.413 (inactive) | 0.771 (inactive) | 0.357 (inactive) | 0.0059 (inactive) | -0.998 | -0.199 | 1.26 (inactive) | 0.731 | -2.4 | -3.71 (inactive) | -0.198 (inactive) | -0.266 (inactive) |
| COCC1=C2[C@@H](CCc3ccccc3)OB(O)C[C@@H]2[C@@H]2C(=O)C=CC(=O)[C@@H]2C1 | -1.15 | -5.61 (inactive) | -0.997 (inactive) | -4.14 (inactive) | 0.106 (inactive) | -0.143 (inactive) | -0.244 (inactive) | 0.0271 (inactive) | -0.878 | 0.906 | 0.796 (inactive) | -0.154 | -1.28 | -6.27 (inactive) | 0.162 (inactive) | 0.398 (inactive) |
| C=C(COC)C(=O)CC[C@@H](OC(=O)c1cccnc1)c1ccc(OCCO)cc1 | 0.379 | -16 (active) | 0.556 (inactive) | -3.49 (inactive) | 0.178 (inactive) | -0.499 (inactive) | 0.864 (inactive) | 0.441 (inactive) | 0.221 | -0.184 | -0.344 (inactive) | 0.481 | 0.415 | -4.4 (inactive) | -0.0647 (inactive) | -0.573 (inactive) |
| COc1ccc([Si](C)(C)[C@@H]2[C@@H](CC(=O)N3Cc4ccccc4C[C@H]3CO)O[C@]3(C(=O)N(Cc4cccc(N5C(=O)c6cccc7cccc5c67)c4)c4ccccc43)[C@H]2C)cc1 | -0.468 | 0.517 (inactive) | -1.54 (inactive) | -3.83 (inactive) | 1.42 (inactive) | 0.618 (inactive) | 0.226 (inactive) | -0.143 (inactive) | -0.711 | -0.253 | 1.26 (inactive) | 0.574 | -2.59 | -1.47 (inactive) | 0.115 (inactive) | -0.0849 (inactive) |
| COC(=O)c1c2oc(c1C(=O)OC)C(=O)N(C)Cc1cn(nn1)C[C@H](Cc1ccccc1)NC(=O)N[C@H](CO)CC2 | -0.356 | 0.415 (inactive) | -0.286 (inactive) | 0.31 (inactive) | 0.0914 (inactive) | 1.2 (inactive) | -0.499 (inactive) | -0.913 (inactive) | -0.139 | -0.0559 | 0.15 (inactive) | -0.374 | -0.38 | -1.66 (inactive) | 0.453 (inactive) | 0.723 (inactive) |
